# High-throughput results (PubChem)
# The entries come from a sample that favours hits as a whole.
# ROC1-CUL1 inh – inhibitors of human ROC1-CUL1 ubiquitin ligase activity. inhibition, % at 10 µM. in vitro K48 di-Ub FRET, acceptor:donor ratio, 45 min. 140,000 tested, 0.6% active. AID 1347404; in the data active = inhibition above about 25%
# * marks the source's active call; other numbers are inactive results.
SMILES,ROC1-CUL1 inh
O=C(Cc1cccs1)Nc1ccc(Cc2cccc(NC(=O)Cc3cccs3)c2C(=O)O)cc1C(=O)O,26.9*
COc1ccc(-n2c(C)cc(C(=S)N3CCOCC3)c2C)cc1,-2.7
COc1ccc(OC)c(NC(=O)Cn2cnc3c(oc4ccccc43)c2=O)c1,0.4
CCc1nn(CC(=O)NCCN(CC(C)C)CC(C)C)c(=O)c2cc3sc(C)cc3n12,-3.7
O=S(=O)(c1cccc(-c2cn3cccnc3n2)c1)N1CCOCC1,-5.0
Nc1ccc2c(c1)C/C(=C/c1ccco1)C2=O,30.6*
CCCC(C)C(=O)Nc1cccc(C)c1C (configuration not stated),-0.2
O=C(CN1C(=O)S/C(=C/c2ccc(-c3ccc(Cl)c(C(=O)O)c3)o2)C1=O)Nc1ccccc1,104.0*
O=C(COc1ccc(Cl)cc1)Nc1ccc2nc(SCC(=O)N3CCOCC3)sc2c1,-5.8
Cc1ccc(C2=NC(=O)/C(=C/c3c(C)nn(-c4ccccc4)c3Cl)S2)cc1,6.6
CC(C)CCNCc1ccc(-c2cccc(C(=O)O)c2)o1,2.6
O=C(Nc1ccc(Br)cc1)c1ccc(Br)o1,-3.0
CCOC(=O)c1ccc(N=C2NC(=O)/C(=C\c3cc(Br)ccc3OCC(=O)Nc3ccccc3OC)S2)cc1,0.8
O=C1Cn2c3c(c4cccc(c42)N1)CN(Cc1ccccc1)CC3,-1.3
O=C1CCCc2c1c1cccc3c1n2CCC3,5.3
COc1cc(/C=C2\C(=O)NN(c3ccccc3)C2=O)cc(Cl)c1OCc1ccccc1C,18.9
O=C1C(C2Nc3ccccc3C2=O)=Nc2ccccc21 (configuration not stated),-0.1
CCOc1ccc(N(C(C)C(=O)NC2CCCC2)S(C)(=O)=O)cc1 (configuration not stated),0.7
O=C(NNc1c2ccccc2nc2ccccc12)c1ccc(O)cc1,3.2
COc1cccc(CC(=O)N2CCOc3ccc(CN4CCN(Cc5ccccn5)CC4)cc3C2)c1,-0.3
O=C1NN(c2ccc(Cl)c(Cl)c2)C(=O)/C1=C/c1ccc(Cl)cc1Cl,13.1
Cc1[nH]n(-c2ccccc2)c(=O)c1C(c1ccco1)c1c(C)[nH]n(-c2ccccc2)c1=O,4.9
CCOc1ccc(/C=c2/sc3n(c2=O)C(c2cc(OC)ccc2OC)C2=C(N=3)c3ccccc3CC2)cc1 (configuration not stated),6.6
Cc1c(N2C(=O)/C(=C/c3ccc(Cl)cc3Cl)SC2=S)c(=O)n(-c2ccccc2)n1C,-2.3
Cn1nnc(NCc2cc(Br)ccc2OCc2ccccc2F)n1,4.4
SMILES,ROC1-CUL1 inh
CC(=O)N1CCN(C(=O)CCc2nnc(CCCCc3ccccc3)o2)CC1,5.1
Cc1ccc(-c2csc3nc(SCC(=O)Nc4ccccc4C(F)(F)F)n(-c4ccccc4)c(=O)c23)o1,-5.6
CCn1c(C)nc([N+](=O)[O-])c1Sc1ccc(Cl)cn1,5.5
CCOC(=O)c1ccc(NCc2cc(Br)c(OCc3ccc(Cl)cc3Cl)c(OCC)c2)cc1,-13.8
O=C1C2=C/C(=C\N3CCCCC3)C(=O)N2c2ccccc21,74.9*
Nc1nc2sc3c(c2cc1C(=O)N1CCOCC1)CCCC3,0.7
Cc1ccc(OCCCOc2ccccc2/C=C2\C(=O)NN(c3ccccc3)C2=O)cc1,35.8*
COc1ccc(/C=C2\SC(=S)N(Nc3ccccc3C)C2=O)cc1,-4.4
Cc1ccc(Cl)cc1NC(=O)c1sc(-n2nc(C)c(Cc3ccc4c(c3)OCO4)c2C)nc1C,-5.6
Cc1cccc(N(C)S(=O)(=O)c2cc3[nH]c(=O)c(=O)[nH]c3cc2C)c1,0.7
CC1(C)CC(=O)C2=C(C1)OC(c1c3ccccc3cc3ccccc13)C(C#N)C2=N (configuration not stated),-3.7
Cc1ccc(Nc2nc(Nc3ccc(C)c(C)c3)nc(N3CCOCC3)n2)cc1C,-4.2
O=C(O)c1cccc(-c2ccc(-c3nc4sc5c(c4c(=O)[nH]3)CCCC5)o2)c1,97.4*
O=C1NC(=Nc2ccccc2Cl)S/C1=C\c1ccc(-c2ccc(Cl)cc2)o1,-8.4
N#Cc1ccccc1COc1ccc(/C=C2/SC(=Nc3cccc(C(=O)O)c3)NC2=O)cc1,89.3*
CCOc1cc(CNc2ccc(O)cc2)cc(Br)c1OCc1ccc(Cl)cc1,75.7*
O=C(Nc1cc(-c2cccc(Cl)c2)nn1-c1ccccc1)c1ccccc1F,-12.0
O=C1C(=O)N(c2nnc(SCc3ccc(F)cc3)s2)C(c2cccc(Oc3ccccc3)c2)C1C(=O)c1cc2ccccc2o1 (configuration not stated),40.5*
COc1cccc(Oc2nc3c(c(=O)n(Cc4ccccc4Cl)c(=O)n3C)n2C)c1,1.2
CN1CCN(c2cc3ccccc3c(=O)c3ccccc23)CC1,-2.7
CCc1ccc(OCCCC(=O)Oc2ccc3c(c2)oc(=O)c2ccccc23)cc1,-2.5
Cn1nccc1C(=O)n1cnc2ccccc21,-8.6
Cc1ccccc1C(=O)NCCc1ccccc1,6.0
Cc1ccc(N2NC(=O)/C(=C/c3ccccc3OCc3ccccc3)C2=O)cc1Cl,8.2
CC1=C(C#N)c2nc(N)c(C#N)c(C)c2/C1=C\c1ccc(OCc2cccc(C(=O)O)c2)cc1,98.4*
COCCNC(=O)c1ccc(CSc2nc3ccncc3n2Cc2ccccc2)cc1,-5.4
c1ccc(Nc2nc(Nc3ccccc3)nc(-n3cccn3)n2)cc1,4.8
COc1ccc(C(=O)OCC(=O)c2ccc(OC(=O)c3ccccc3)cc2)cc1,6.0
